From PMC4336329 (PLoS ONE, 2015)
In all, about 310,000 compounds went through this assay and about 14,000 (4.5%) showed an effect of 50% or more. Effects have a minus sign here. The full list was thinned out, with strong results kept by preference.
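Note: peak tail current of the secondary pulse compared with the same well before compound.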

These compounds were tested against human ether-à-go-go-related gene (hERG) potassium channel (human, UniProt Q12809) (assay: primary screen, population patch clamp on CHO cells stably expressing hERG; higher = less effect of the substance).
Sequence of human ether-à-go-go-related gene (hERG) potassium channel (Q12809 whole entry, looked up): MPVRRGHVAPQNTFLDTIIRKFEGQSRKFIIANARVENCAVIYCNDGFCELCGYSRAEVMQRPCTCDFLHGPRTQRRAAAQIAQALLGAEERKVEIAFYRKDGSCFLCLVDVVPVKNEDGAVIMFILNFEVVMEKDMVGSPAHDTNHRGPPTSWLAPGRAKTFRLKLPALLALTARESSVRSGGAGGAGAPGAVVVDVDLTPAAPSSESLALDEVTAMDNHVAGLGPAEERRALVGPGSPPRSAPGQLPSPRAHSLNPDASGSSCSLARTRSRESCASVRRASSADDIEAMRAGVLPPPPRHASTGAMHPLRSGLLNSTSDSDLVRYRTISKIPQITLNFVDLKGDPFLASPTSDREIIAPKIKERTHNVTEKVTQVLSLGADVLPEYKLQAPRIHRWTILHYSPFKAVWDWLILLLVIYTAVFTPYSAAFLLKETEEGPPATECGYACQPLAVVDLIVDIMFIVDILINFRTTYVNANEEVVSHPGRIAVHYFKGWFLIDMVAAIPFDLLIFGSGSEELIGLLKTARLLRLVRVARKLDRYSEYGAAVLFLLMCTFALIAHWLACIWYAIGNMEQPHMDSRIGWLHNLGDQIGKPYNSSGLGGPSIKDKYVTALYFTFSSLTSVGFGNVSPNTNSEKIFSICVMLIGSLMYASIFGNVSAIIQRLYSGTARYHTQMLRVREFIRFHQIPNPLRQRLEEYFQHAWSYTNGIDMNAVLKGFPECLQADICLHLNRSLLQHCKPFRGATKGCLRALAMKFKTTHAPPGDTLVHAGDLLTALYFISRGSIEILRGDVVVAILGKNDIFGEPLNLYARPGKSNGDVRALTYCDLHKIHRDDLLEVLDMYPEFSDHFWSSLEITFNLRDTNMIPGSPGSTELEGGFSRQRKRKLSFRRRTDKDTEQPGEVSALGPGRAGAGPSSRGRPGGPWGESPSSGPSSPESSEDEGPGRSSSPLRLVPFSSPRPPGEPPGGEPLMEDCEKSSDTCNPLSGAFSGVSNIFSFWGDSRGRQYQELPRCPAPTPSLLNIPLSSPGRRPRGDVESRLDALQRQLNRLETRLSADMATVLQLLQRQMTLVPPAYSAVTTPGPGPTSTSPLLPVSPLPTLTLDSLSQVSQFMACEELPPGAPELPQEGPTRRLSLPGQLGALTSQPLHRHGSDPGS
`CCOc1ccc(CN(C(=O)c2oc3cc(C)ccc3c2C)C2CCS(=O)(=O)C2)cc1` (stereo not drawn) was tested, and the “hERG current change (%, negative = inhibition) at 10uM” value was -10%. With `Br.Clc1ccc2nc(CN3CCCCC3)cn2c1` the “hERG current change (%, negative = inhibition) at 10uM” value was -32.7%. In the case of `Cc1nc([N+](=O)[O-])cn1CC(=O)c1ccc(F)cc1`, the “hERG current change (%, negative = inhibition) at 10uM” value is reported as 10.5%. For `CCC(=O)Nc1nc2ccccc2n1CCN1CCOCC1`, the “hERG current change (%, negative = inhibition) at 10uM” value was 16.2%. For `COCCCNCCC(CCC(C)C)c1ccc2c(c1)OCO2.Cl` (stereo not drawn), the “hERG current change (%, negative = inhibition) at 10uM” value was -80.2%. `OCCC1CN(Cc2ccc(F)cc2)CCN1CCc1ccccc1` (stereo not drawn) was tested, and the “hERG current change (%, negative = inhibition) at 10uM” value was -74.2%. In the case of `Cc1csc(N2CCCC2c2nc3cc(Cl)c(N4CCCCC4)cc3n2CCOCCO)n1` (stereo not drawn), the “hERG current change (%, negative = inhibition) at 10uM” value is reported as -47.3%. For `CS(=O)(=O)c1cccc(NC(=O)C2CCCN2S(=O)(=O)c2ccc(F)cc2)c1` (stereo not drawn), the “hERG current change (%, negative = inhibition) at 10uM” value was 7.77%. `Cc1ccc(NC(=O)C(C)Sc2nnc(C3CC3)n2C2CC2)cc1S(=O)(=O)N1CCOCC1` (stereo not drawn) was tested, and the “hERG current change (%, negative = inhibition) at 10uM” value was -51%. For `COc1ccc(CNc2nc3ccccc3n2CCN2CCCCC2)c(OC)c1`, the “hERG current change (%, negative = inhibition) at 10uM” value was -84.4%. `CCOC(=O)C1(Cc2cccc(OC)c2)CCN(Cc2cnc(SC)nc2)CC1` was tested, and the “hERG current change (%, negative = inhibition) at 10uM” value was -27%. In the case of `Cc1cc(C)c2c(CN3CCN(C)CC3)cc(=O)oc2c1`, the “hERG current change (%, negative = inhibition) at 10uM” value is reported as -73.3%. For `S=c1[nH]nc(COc2ccccc2)n1/N=C/c1cccc(Br)c1`, the “hERG current change (%, negative = inhibition) at 10uM” value was 22.2%. With `N#Cc1c(N)nc2c(c1N)CC(CO)O2` (stereo not drawn) the “hERG current change (%, negative = inhibition) at 10uM” value was 22.6%. For `O=C(Cn1cnc2c(nnn2Cc2ccc(F)cc2)c1=O)NCc1ccc2c(c1)OCO2`, the “hERG current change (%, negative = inhibition) at 10uM” value was -17.2%. In the case of `Cc1cccc(NC(=O)[C@H](Cc2ccccc2)NC(=O)[C@@H]2Cc3ccccc3CN2)c1`, the “hERG current change (%, negative = inhibition) at 10uM” value is reported as -0.0161%. `COc1cccc(C2CCCN2Cc2nc(-c3cnccn3)no2)c1` (stereo not drawn) was tested, and the “hERG current change (%, negative = inhibition) at 10uM” value was 7.84%. `CCC1C(=O)NCCN1C(=O)c1ccc2nc(Cc3cccc(Cl)c3)oc2c1` (stereo not drawn) was tested, and the “hERG current change (%, negative = inhibition) at 10uM” value was -18.6%. In the case of `O=C(CN1C(=O)S/C(=C\C=C\c2ccccc2)C1=O)N1CCCCC1`, the “hERG current change (%, negative = inhibition) at 10uM” value is reported as 10.8%. In the case of `O=C1CN(C(=O)c2ccc(Cl)c(S(=O)(=O)N3CCc4ccccc43)c2)c2ccccc2N1`, the “hERG current change (%, negative = inhibition) at 10uM” value is reported as -21%. In the case of `COc1ccc(C(=O)COC(=O)c2ccc3c(c2)OCO3)c(OC)c1`, the “hERG current change (%, negative = inhibition) at 10uM” value is reported as -16.9%. For `CCC(C)(C)n1nnnc1C(c1ccc2ncccc2c1)N1CCN(c2ccc(O)cc2)CC1` (stereo not drawn), the “hERG current change (%, negative = inhibition) at 10uM” value was -31.7%. In the case of `COCCn1c(COc2ccc(OC)cc2)nc2ccccc21`, the “hERG current change (%, negative = inhibition) at 10uM” value is reported as -14.3%. `CCC(=O)N1CCN(c2ccc(Cl)cc2NC(=S)NC(=O)c2ccco2)CC1` was tested, and the “hERG current change (%, negative = inhibition) at 10uM” value was -0.88%. `CN(Cc1nc(-c2cccc(Cl)c2)no1)C1CCOCC1` was tested, and the “hERG current change (%, negative = inhibition) at 10uM” value was -22.7%. In the case of `C=CCN1C(=O)C(CC(=O)NCC)SC1=Nc1cc(Cl)ccc1Cl` (stereo not drawn), the “hERG current change (%, negative = inhibition) at 10uM” value is reported as -2.76%. For `COc1ccc2[nH]c3c(c2c1)CCNC3C.Cl` (stereo not drawn), the “hERG current change (%, negative = inhibition) at 10uM” value was 14.7%. `CCOC(=O)N1CCN(C(=O)c2cccn3c(=O)c4cc(Br)ccc4nc23)CC1` was tested, and the “hERG current change (%, negative = inhibition) at 10uM” value was -68.2%. With `CCc1cc2cccc(C)c2nc1SCC(=O)NNC(=O)c1ccco1` the “hERG current change (%, negative = inhibition) at 10uM” value was -0.00372%. In the case of `CC1(C)CC(=O)C2=C(C1)NC(=O)NC2c1ccccc1` (stereo not drawn), the “hERG current change (%, negative = inhibition) at 10uM” value is reported as 21.7%. For `COc1ccc2[nH]c(C(=O)N3CCC(n4nccc4NC(=O)C4CC4)CC3)c(C)c2c1`, the “hERG current change (%, negative = inhibition) at 10uM” value was -30.4%. In the case of `Cc1ccc(C(C)C)c(OCCn2ccnc2C)c1.O=C(O)C(=O)O`, the “hERG current change (%, negative = inhibition) at 10uM” value is reported as -35.1%. With `CC(C)CNS(=O)(=O)c1cc(C(=O)OCC(=O)N(C)C2CCS(=O)(=O)C2)c(Cl)cc1Cl` (stereo not drawn) the “hERG current change (%, negative = inhibition) at 10uM” value was -13%. In the case of `O=C(CN1C(=O)CC(c2ccco2)Sc2ccccc21)Nc1ccccc1F` (stereo not drawn), the “hERG current change (%, negative = inhibition) at 10uM” value is reported as -39.3%. In the case of `CN(C)CCCNc1oc(/C=C/c2ccccc2)nc1C#N`, the “hERG current change (%, negative = inhibition) at 10uM” value is reported as -32.5%. For `CC(C(=O)Nc1nccs1)c1ccc([N+](=O)[O-])cc1` (stereo not drawn), the “hERG current change (%, negative = inhibition) at 10uM” value was -72%. In the case of `NC(=O)C1(N2CCCCC2)CCN(C(=O)c2ccc(-n3cnnn3)cc2)CC1`, the “hERG current change (%, negative = inhibition) at 10uM” value is reported as -30.6%. With `Cc1ccc(NC(=O)c2cccs2)cc1NC(=O)c1cccc(F)c1` the “hERG current change (%, negative = inhibition) at 10uM” value was 5.36%. For `COc1ccc(CNC(=O)C2CCN(C(=O)c3cccc(Cl)c3)CC2)cc1`, the “hERG current change (%, negative = inhibition) at 10uM” value was -44.9%. With `Cc1ccc(CSCC(=O)N2CCOCC2)cc1` the “hERG current change (%, negative = inhibition) at 10uM” value was 8.89%. With `Cc1ccc(-c2ccc(=O)n(CCC(=O)N3CCC4(CC3)OCCO4)n2)cc1` the “hERG current change (%, negative = inhibition) at 10uM” value was -64.5%. `Cc1nc(N=C(N)N)nc2c(C)cccc12` was tested, and the “hERG current change (%, negative = inhibition) at 10uM” value was 25.2%. In the case of `COC(=O)CCCC1=CC2=C(c3ccccc3)C(=O)C(C)(OC(=O)C3CCCC3)C(=O)C2=CN1Cc1ccco1` (stereo not drawn), the “hERG current change (%, negative = inhibition) at 10uM” value is reported as -56.8%. With `COc1ccc(N2CCN(c3nc4c(c(=O)n(C)c(=O)n4C)n3CCCc3ccccc3)CC2)cc1` the “hERG current change (%, negative = inhibition) at 10uM” value was 13.4%. With `Cl.OC(COc1ccc(Cl)cc1)CN1C2=NCCCN2c2ccccc21` (stereo not drawn) the “hERG current change (%, negative = inhibition) at 10uM” value was -76.3%.
